According to PubChem BioAssay:
Active and inactive are the calls of the source. The rule behind the calls is not given here.

How the values were obtained:
[1] = Recombinant Mtb pantothenate synthetase (PanC) inhibitors, coupled enzyme, confirmatory (AID 375); details: coupled enzyme assay; measured here: coupling enzymes IC50 repeat trials unless noted;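 for inhibition: 0% = full reaction with vehicle and 100% = no enzyme background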
[2] = target: Pantothenate synthetase (Mycobacterium tuberculosis (strain ATCC 25618 / H37Rv)) (UniProt P9WIL5); assay: as above; details: coupled enzyme assay; at 10 µM, stronger effect = higher value
Pantothenate synthetase (Mycobacterium tuberculosis (strain ATCC 25618 / H37Rv)), sequence (P9WIL5 whole entry, looked up): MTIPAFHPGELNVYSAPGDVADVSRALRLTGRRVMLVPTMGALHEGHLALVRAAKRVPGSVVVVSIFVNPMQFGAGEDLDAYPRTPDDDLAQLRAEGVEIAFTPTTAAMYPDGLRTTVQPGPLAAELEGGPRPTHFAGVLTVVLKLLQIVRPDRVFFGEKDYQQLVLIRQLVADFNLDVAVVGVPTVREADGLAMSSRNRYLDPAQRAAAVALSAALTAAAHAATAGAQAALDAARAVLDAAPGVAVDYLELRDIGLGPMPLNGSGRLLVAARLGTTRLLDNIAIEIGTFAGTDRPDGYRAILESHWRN

SMILES: COc1ccc2c(c1)CCc1c(C(=O)Nc3cc(C)n(Cc4ccc(Cl)cc4)n3)noc1-2
- IC50 [1]: > 100 µM
- outcome [2]: inactive

SMILES: CC(C)CC(c1nnnn1CC1CCCO1)N1CCN(Cc2ccc3c(c2)OCO3)CC1 (stereo unspecified)
- inhibition [2]: 0% (inactive)

SMILES: COc1ccccc1-c1cc(C(=O)Nc2cc(C)n(Cc3ccc(Cl)cc3)n2)no1
- IC50 [1]: > 100 µM
- outcome [2]: inactive

SMILES: O=c1c2cc(N3CCOCC3)ccc2[nH]c(=S)n1CCCN1CCCC1
- inhibition [2]: 13% (inactive)

SMILES: COc1ccc(-c2cc(C(=O)Nc3cc(C)n(Cc4ccc(Cl)cc4)n3)no2)cc1OC
- IC50 [1]: > 100 µM
- outcome [2]: inactive

SMILES: O=C(NCCc1c[nH]c2ccccc12)c1cnc2n(c1=O)CCS2
- inhibition [2]: 1% (inactive)

SMILES: Cc1ccc(C(=O)CC2(O)C(=O)N(CN3CCOCC3)c3ccccc32)cc1 (stereo unspecified)
- inhibition [2]: 7% (inactive)

SMILES: Cc1ccc(Cn2ccc(NC(=O)c3cc(-c4cccs4)on3)n2)cc1
- IC50 [1]: > 100 µM
- inhibition [2]: 3% (inactive)

SMILES: COc1ccc(OC)c(-c2cc(C(=O)Nc3cc(C)n(Cc4ccc(Cl)cc4)n3)no2)c1
- IC50 [1]: > 100 µM
- outcome [2]: inactive

SMILES: CCN1CCN(S(=O)(=O)Cc2ccccc2)CC1
- inhibition [2]: 0% (inactive)

SMILES: CCC(C)(C)n1nnnc1C(c1ccc(OC)c(OC)c1)N1CCN(c2ccc(F)cc2)CC1 (stereo unspecified)
- inhibition [2]: 0% (inactive)

SMILES: CCOC(=O)c1nnn(CC(=O)Nc2cccc(F)c2)c1C(=O)OCC
- inhibition [2]: 3% (inactive)

SMILES: Cc1cc(NC(=O)c2noc3c2CCCCC3)nn1Cc1ccc(Cl)cc1
- IC50 [1]: > 100 µM
- outcome [2]: inactive

SMILES: Cc1ccc(Cn2ccc(NC(=O)c3cc(-c4ccc(Br)cc4)on3)n2)cc1
- IC50 [1]: > 100 µM
- outcome [2]: inactive

SMILES: Cc1ccc(CCC(=O)Nc2ccc(S(N)(=O)=O)cc2)o1
- inhibition [2]: 1% (inactive)

SMILES: Cc1ccccc1Cn1nc(C)c(NC(=O)c2noc3c2CC(C(C)(C)C)CC3)c1C (stereo unspecified)
- IC50 [1]: > 100 µM
- outcome [2]: inactive

SMILES: CCSc1nnc(NC(=O)c2cc(C)oc2C)s1
- inhibition [2]: 11% (inactive)

SMILES: CCC(C(=O)N1CCc2cc(OC)c(OC)cc2C1)c1ccccc1 (stereo unspecified)
- inhibition [2]: 0% (inactive)

SMILES: CCn1cc(C(=O)O)c(=O)c2cc(F)c(N3CCN(C(=O)Nc4ccccc4)CC3)cc21
- inhibition [2]: 1% (inactive)

SMILES: COc1ccccc1C(=O)Nc1nc2ccc(S(C)(=O)=O)cc2s1
- inhibition [2]: 0% (inactive)

SMILES: CC(=Nc1ccc(C)c(C)c1)C1=C(O)CCC1=O
- inhibition [2]: 3% (inactive)

SMILES: Cc1ccc(Cn2ccc(NC(=O)c3cc(-c4ccc(Cl)cc4)on3)n2)cc1
- IC50 [1]: > 100 µM
- outcome [2]: inactive

SMILES: COc1ccc2c(c1)CCc1c(C(=O)Nc3ccn(Cc4ccc(C)cc4)n3)noc1-2
- IC50 [1]: > 100 µM
- outcome [2]: inactive

SMILES: CCn1c(Cc2ccccc2)nnc1SCC(=O)Nc1nc2ccccc2s1
- inhibition [2]: 2% (inactive)

SMILES: O=C(O)CCn1c(SCc2ccccc2)nc2ccccc21
- inhibition [2]: 0% (inactive)

SMILES: COc1cc(OC)cc(-c2nnc(Nc3nc4c(F)cccc4s3)o2)c1
- inhibition [2]: 12% (inactive)

SMILES: Cc1c(C(=O)OCC(C)(C)CN(C)C)oc2ccccc12
- inhibition [2]: 1% (inactive)

SMILES: CCOc1cccc2cc(C(=O)N3CCN(C/C=C/c4ccccc4)CC3)c(=O)oc12
- inhibition [2]: 0% (inactive)

SMILES: O=C(CSc1nnc(-c2cccs2)o1)NCC1CN(Cc2ccccc2)CCO1 (stereo unspecified)
- inhibition [2]: 0% (inactive)

SMILES: Cc1ccc(S(=O)(=O)NCC(=O)N(CC(=O)NC2CCCCC2)Cc2ccco2)cc1
- inhibition [2]: 11% (inactive)

SMILES: Cc1cc(Nc2ccccc2F)n2ncnc2n1
- inhibition [2]: 0% (inactive)

SMILES: O=C(COC(=O)CCOc1ccccc1)Nc1ccc(Cl)cn1
- inhibition [2]: 0% (inactive)

SMILES: O=C(c1cnn2c(C(F)F)cc(-c3ccccc3)nc12)N1CCN2CCCC2C1 (stereo unspecified)
- inhibition [2]: 0% (inactive)

SMILES: O=C1C2CC=C(Cl)CC2C(=O)N1CNc1ccccn1 (stereo unspecified)
- inhibition [2]: 0% (inactive)

SMILES: O=C(NCC1CCCCN1)c1cc(OCC(F)(F)F)ccc1OCC(F)(F)F (stereo unspecified)
- inhibition [2]: 3% (inactive)

SMILES: O=C1c2ccccc2C(=O)N1CCCCN1CCN(CCCCN2C(=O)c3ccccc3C2=O)CC1
- inhibition [2]: 5% (inactive)

SMILES: CCN1CCN(c2nc3c(c(=O)n(C)c(=O)n3C)n2CCSc2ncccn2)CC1
- inhibition [2]: 0% (inactive)

SMILES: CCC1CCCN1Cn1cnc2c([nH]c3ccc(OC)cc32)c1=O (stereo unspecified)
- inhibition [2]: 1% (inactive)

SMILES: O=C1CC(c2ccccc2)Cc2nc(N3CCc4ccccc43)ncc21 (stereo unspecified)
- inhibition [2]: 1% (inactive)

SMILES: Nc1nnc(SCC(=O)N2CCc3ccccc32)n1-c1ccccc1
- inhibition [2]: 1% (inactive)

SMILES: CCOC(=O)c1cc(CC)sc1NC(=O)COC
- inhibition [2]: 7% (inactive)

SMILES: COc1cccc(N2CCN(CC(=O)NCc3cccs3)CC2)c1
- inhibition [2]: 3% (inactive)

SMILES: Cc1cccc(NC(=O)CN(C)S(=O)(=O)c2ccccc2)n1
- inhibition [2]: 7% (inactive)

SMILES: COc1ccccc1CC(=O)Nc1ccc(OC)c(OC)c1
- inhibition [2]: 3% (inactive)

SMILES: Cc1nnc2n(Cc3ccccc3)c(=O)c3c4c(sc3n12)COC(C(C)C)C4 (stereo unspecified)
- inhibition [2]: 0% (inactive)

SMILES: OCCNCCCCOc1ccccc1F
- inhibition [2]: 0% (inactive)

SMILES: COCCN(CCOC)C(=O)CCn1c(=O)oc2ccccc21
- inhibition [2]: 0% (inactive)

SMILES: FC(F)(F)c1cc(-c2ccco2)nc(NCc2ccco2)n1
- inhibition [2]: 0% (inactive)

SMILES: Cc1ccc(Nc2nc(N)nc(CN3CCCCCC3)n2)cc1
- inhibition [2]: 2% (inactive)

SMILES: Cc1ccc(C2N(c3ccc(Cl)c(Cl)c3)C(=O)C3CCCN32)o1 (stereo unspecified)
- inhibition [2]: 6% (inactive)

SMILES: CCn1c(SCC(=O)Nc2ccc3c(c2)OCO3)nc2c(c1=O)SC(C)C2 (stereo unspecified)
- inhibition [2]: 0% (inactive)

SMILES: CCCn1c(SCC(=O)N2CCN(c3ccccc3)CC2)nc2ccccc2c1=O
- inhibition [2]: 0% (inactive)

SMILES: O=C(Cn1ncc2c1-c1ccccc1OC2)Nc1ccc(Cl)cn1
- inhibition [2]: 6% (inactive)

SMILES: O=C(N1CCCCCC1)N1CCN(S(=O)(=O)N2CCCCC2)CC1
- inhibition [2]: 0% (inactive)

SMILES: CN(C)c1nc(N)nc(CSc2nnnn2-c2cccc3ccccc23)n1
- inhibition [2]: 0% (inactive)

SMILES: O=C(Nc1ccc2oc(-c3ccncc3)nc2c1)c1cccs1
- inhibition [2]: 0% (inactive)

SMILES: CCN(CC)S(=O)(=O)c1ccc2[nH]cc(C(=O)NCCC3=CCCCC3)c(=O)c2c1
- inhibition [2]: 0% (inactive)

SMILES: Cc1cc(OCC(=O)N2CCOCC2)cc2oc(=O)c3ccccc3c12
- inhibition [2]: 0% (inactive)

SMILES: COc1ccc(C)cc1NC(=O)COCC(=O)O
- inhibition [2]: 0% (inactive)

SMILES: Cc1cc(NC(=O)Cn2cnc3c(cnn3C(C)(C)C)c2=O)no1
- inhibition [2]: 3% (inactive)

SMILES: CCOc1ccc(C2C(C#N)=C(N)Oc3cc(C)n(CCN(C)C)c(=O)c32)cc1OCC (stereo unspecified)
- inhibition [2]: 0% (inactive)

SMILES: O=C(C(c1ccccc1)c1ccccc1)N1CCN(Cc2ccccn2)CC1
- inhibition [2]: 0% (inactive)

SMILES: CCCNS(=O)(=O)c1ccc(OCC(=O)Nc2ccccc2F)cc1
- inhibition [2]: 0% (inactive)

SMILES: Cc1ccc(C)c(-n2nnnc2SCC(=O)NCCC2=CCCCC2)c1
- inhibition [2]: 3% (inactive)

SMILES: O=C(NCCc1ccccc1)c1cc(-c2ccco2)on1
- inhibition [2]: 5% (inactive)

SMILES: Fc1ccc(NCc2nnc(SCc3nnc(-c4ccccc4)o3)n2CC2CCCO2)cc1 (stereo unspecified)
- inhibition [2]: 0% (inactive)
